# PubChem BioAssay AID602123 (The Scripps Research Institute Molecular Screening Center, 2011)
# Among all 360,000 compounds or so, about 1,500 (0.42%) were called active. The sample holds actives, similar compounds and a random draw of the others, so the mix is not that of the screen. No stated cut-off is given here; in the data, active means inhibition above about 13% (passing the limit was not always enough); inactive means the rest.
# Target: Lon protease (Escherichia coli (strain K12)) (UniProt P0A9M0)
# Experiment: E. coli eLon protease inhibition – biochemical, fluorescence polarization, primary screen (AID 602123);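 further: 0% = enzyme with probe and DMSO and 100% = no enzyme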
# Settings: purified E. coli Lon protease, at 7.94 µM, active compounds read high
# Sequence of Lon protease (Escherichia coli (strain K12)) (P0A9M0 whole entry, looked up): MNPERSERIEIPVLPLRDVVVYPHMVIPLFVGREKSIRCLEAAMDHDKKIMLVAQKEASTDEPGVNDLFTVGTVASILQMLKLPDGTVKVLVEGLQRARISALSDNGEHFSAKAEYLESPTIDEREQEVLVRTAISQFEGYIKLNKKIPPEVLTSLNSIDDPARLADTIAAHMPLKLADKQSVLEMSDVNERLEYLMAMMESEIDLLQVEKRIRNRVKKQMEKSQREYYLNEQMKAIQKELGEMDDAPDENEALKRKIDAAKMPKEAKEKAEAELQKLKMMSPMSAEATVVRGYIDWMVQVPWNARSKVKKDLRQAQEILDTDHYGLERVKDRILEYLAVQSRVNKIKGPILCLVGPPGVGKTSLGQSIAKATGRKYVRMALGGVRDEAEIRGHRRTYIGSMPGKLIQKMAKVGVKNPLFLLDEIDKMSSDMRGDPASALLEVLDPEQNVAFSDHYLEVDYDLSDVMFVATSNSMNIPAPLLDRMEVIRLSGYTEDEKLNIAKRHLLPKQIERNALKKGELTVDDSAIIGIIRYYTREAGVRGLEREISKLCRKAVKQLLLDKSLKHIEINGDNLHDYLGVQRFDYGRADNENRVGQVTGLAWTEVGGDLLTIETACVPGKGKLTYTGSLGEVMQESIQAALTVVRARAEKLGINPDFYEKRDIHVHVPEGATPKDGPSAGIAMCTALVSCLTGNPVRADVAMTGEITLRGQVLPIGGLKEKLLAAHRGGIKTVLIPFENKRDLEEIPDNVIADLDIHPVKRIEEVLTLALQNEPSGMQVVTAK
row,SMILES,inhibition
1,CCN1CC=C2C(C#N)=C(N)C(C#N)(C#N)[C@H](c3ccoc3)[C@H]2C1,120% (active)
2,CC(=O)c1cccc(OCC(=O)OCC(=O)Nc2cc(S(=O)(=O)N3CCCCC3)ccc2C)c1,7.88% (inactive)
3,Nc1ccccc1/C=N\N=C/c1ccccc1N,25.9% (active)
4,O=S(=O)(/N=C(/Nc1ccccc1)c1ccccc1)c1cccs1,5.92% (inactive)
5,COc1ccc(-c2nc(CS(=O)CC(=O)NCc3cccnc3)c(C)o2)cc1OC (stereo unspecified),-14.5% (inactive)
6,CC(C)c1nc2sc3c(c2c(=O)n1N)CC(C)(C)OC3,-4.29% (inactive)
7,O=C(COC(=O)CCc1c[nH]c(=O)[nH]1)Nc1ccccc1Cl,25.7% (active)
8,COCCOC(=O)c1sc(=S)n(CCOC)c1N,18.6% (active)
9,O=C(Nc1ccc(Br)cc1F)C1CC(=O)N(C2CCCCC2)C1 (stereo unspecified),-9.6% (inactive)
10,Cc1cc(-c2nnc(CCC(=O)NC(c3ccccc3)c3ccccc3)o2)no1,5.3% (inactive)
11,CCN(CC(=O)NC1CCS(=O)(=O)C1)c1nc(-c2cccnc2)nc2ccccc12 (stereo unspecified),-4.31% (inactive)
12,CSc1ncccc1C(=O)NCC(c1ccco1)N1CCCCC1 (stereo unspecified),2.84% (inactive)
13,COc1ccc(C(=O)NCc2nnc(SCCOc3ccccc3)n2C)cc1,19.3% (active)
14,CCN(CC)C(=O)CSc1nnc(-c2cnccn2)n1-c1ccc(C)cc1,-8.84% (inactive)
15,O=C(CSc1n[nH]c(-c2cccnc2)n1)Nc1ccnc2ccccc12,-1.63% (inactive)
16,CN(C)c1ccc(Nc2c3c4c(cccc4n(C)c2=O)C(=O)c2ccccc2-3)cc1,48.2% (active)
17,COc1ccc(C(=O)NCC(c2ccco2)N2CCc3ccccc32)cc1OC (stereo unspecified),4.85% (inactive)
18,c1ccc(C(=NNc2nc3ccccc3s2)c2ccccn2)cc1,131% (active)
19,CCOCC(=O)NCc1ccc2c(c1)cc(C)n2C,13.8% (inactive)
20,CCCS(=O)(=O)N1CCC(C(=O)NCCCN(C)Cc2ccccc2)CC1,-3.31% (inactive)
21,CC(=O)N1CC(C)c2scc(C)[n+]2-c2ccccc21 (stereo unspecified),20.3% (inactive)
22,CC1(C)C(c2cccs2)=[N+]([O-])C2(CCCCC2=O)N1O (stereo unspecified),-3.06% (inactive)
23,CCN1C(=O)[C@H]2[C@@H](c3ccc(-c4ccc(F)cc4)cc3)N[C@@](Cc3ccccc3)(C(=O)OC)[C@H]2C1=O,-0.32% (inactive)

row,SMILES,inhibition
1,Cc1ccc(OCC(=O)Nc2cccc3c2CCCC3)cc1C,-1.11% (inactive)
2,O=C(COC(=O)CNS(=O)(=O)c1ccccc1)NC12CC3CC(CC(C3)C1)C2,-4.78% (inactive)
3,CCn1cc(/C=C(\NC(=O)c2ccc(C)cc2)C(=O)NCCN2CCOCC2)c2ccccc21,-56.3% (inactive)
4,CC(C)(O)C1=C[N+](=O)CC=C1,-1.32% (inactive)
5,CC(C)n1c(O)c(N=Nc2ccccn2)c2ccccc21,-4.1% (inactive)
6,COc1ccc(CCNC(=O)Nc2ccc3c(c2)c(=O)n(C)n3C)cc1OC,7.25% (inactive)
7,COc1ccccc1-c1cc2nc(NCc3cccc(Cl)c3)ccn2n1,19.1% (active)
8,CC(C)Oc1ccccc1C(=O)NC(CO)C(=O)O (stereo unspecified),-0.19% (inactive)
9,COc1ccc(CC(=O)N2N=C(C)CC2(O)C(F)(F)F)cc1 (stereo unspecified),-7.36% (inactive)
10,COc1ccc(C(=O)NCc2nnc(SCC(=O)NC3=NCCS3)n2C)cc1,1.04% (inactive)
11,O=C(CNC(=O)c1ccccc1F)OCC(=O)c1c[nH]c2ccccc12,-11.7% (inactive)
12,CC(C)(C)NC(=O)NC(=O)COC(=O)C1c2ccccc2Oc2ccccc21,7.11% (inactive)
13,CN(CC(=O)Nc1ccc(F)c(F)c1F)C(=O)C1CC(=O)N(C2CCCC2)C1 (stereo unspecified),-6.03% (inactive)
14,COCCCNC(=S)NC(=O)c1ccc([N+](=O)[O-])cc1,-1.2% (inactive)
15,COc1ccc2oc(C(=O)NCC(Cc3ccccc3)N(C)C)c(C)c2c1 (stereo unspecified),1.71% (inactive)
16,CC1(C)NC(=O)N(CC(=O)Nc2ccc(-c3ccccc3)cc2)C1=O,-5.51% (inactive)
17,CC1CC(=S)Nc2ccccc2N1Cc1ccccc1 (stereo unspecified),6.5% (inactive)
18,O=C1c2cccc3c([N+](=O)[O-])ccc(c23)C(=O)N1CC1CCCO1 (stereo unspecified),25.4% (active)
19,O=C(C1CC1)N1N=C(c2ccc(Br)cc2)CC1(O)C(F)(F)F (stereo unspecified),-8.02% (inactive)
20,CC1=C(C(=O)Nc2cccc(C(=O)NCC(C)c3ccccc3)c2)SCCO1 (stereo unspecified),18.4% (inactive)
21,O=C(CSCc1ccc([N+](=O)[O-])cc1)Nc1cccc(C(=O)Nc2ccccc2C(=O)O)c1,-7.21% (inactive)
22,COc1c(C(C)C)oc2cc3oc(=O)ccc3cc12,0.79% (inactive)
23,CCCC(=O)OCC(=O)Nc1cc(Cl)ccc1[N+](=O)[O-],5.89% (inactive)
